# Activity calls are given as the source filed them. Unless noted, no rule for the calls is given here.
# Columns and labels:
# [1] = compound effects on lung adenocarcinoma cell viability – A549, calcein-AM fluorescence, 48 h, basal, profiling panel (AID 1162); conditions: higher = more signal; also: test concentration not given here
# [2] = compound effects on differentiated 3T3-L1 adipocyte viability – cell-based, 3T3-L1 adipocytes, calcein-AM fluorescence, 48 h, basal, profiling panel (AID 1163); conditions: 3T3-L1 adipocytes viability, higher = more signal; also: test concentration not given here
# [3] = compound effects on hepatocellular carcinoma cell viability – HepG2, calcein-AM fluorescence, 48 h, basal, profiling panel (AID 1164); conditions: higher = more signal; also: test concentration not given here
# [4] = compound effects on multiple myeloma cell viability – MM1S, calcein-AM fluorescence, 48 h, basal, profiling panel (AID 1165); conditions: higher = more signal; also: test concentration not given here
# [5] = calcein-AM signal in unstimulated myeloma cells – cell-based, calcein-AM fluorescence, 48 h, PK04 Diversity Set, profiling panel (AID 1166); conditions: RPMI8226 myeloma viability, higher = more signal;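 also: cells grown under basal conditions without added stimulus; test concentration not given here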
# [6] = JC-1 mitochondrial signal, unstimulated HepG2 cells – cell-based, JC-1 fluorescence, 24 h, 100 nL compound, profiling panel (AID 1167); conditions: HepG2 mitochondrial potential, higher = more signal; also: test concentration not given here
# [7] = JC-1 mitochondrial signal, unstimulated adipocytes – cell-based, JC-1 fluorescence, 3T3-L1 adipocytes, 24 h, 100 nL compound, profiling panel (AID 1168); conditions: JC-1 mitochondrial fluorescence, higher = more signal, called active from +8 up or from −8 down; also: test concentration not given here
# [8] = JC-1 mitochondrial signal, unstimulated myeloma cells – cell-based, JC-1 fluorescence, RPMI8226, 24 h, 100 nL compound, profiling panel (AID 1169); conditions: JC-1 mitochondrial potential fluorescence, higher = more signal; also: test concentration not given here
# [9] = JC-1 mitochondrial signal, unstimulated MM1S myeloma – cell-based, JC-1 fluorescence, 24 h, 100 nL compound, profiling panel (AID 1170); conditions: MM1S mitochondrial potential, higher = more signal; also: test concentration not given here
# [10] = resazurin metabolic signal in A549 cells – cell-based, resazurin fluorescence, 24 h, PK04 Diversity Set, profiling panel (AID 1171); conditions: A549 viability, higher = more signal, called active from +8 up or from −8 down; also: test concentration not given here
# [11] = resazurin metabolic signal in HepG2 cells – cell-based, resazurin fluorescence, 24 h, PK04 Diversity Set, profiling panel (AID 1172); conditions: HepG2 viability, higher = more signal; also: test concentration not given here
# [12] = budding yeast growth changes without added modifier – OD600, strain BY4716, 24 h, basal condition, primary screen (AID 1173); conditions: S. cerevisiae BY4716 growth, OD600, 24 h; higher = more signal, called active from +8 up or from −8 down
# [13] = viability profiling in MM1S myeloma cells – cell-based, resazurin fluorescence, basal, 24 h, PK04 Diversity Set, profiling panel (AID 1174); conditions: higher = more signal, called active from +8 up or from −8 down; also: test concentration not given here
# [14] = target: Dihydroorotate dehydrogenase (quinone), mitochondrial (Plasmodium falciparum (isolate 3D7)) (UniProt Q08210); assay: inhibition of P. falciparum DHODH – biochemical, C-terminal His tag, absorbance 600 nm, primary screen (AID 1175); conditions: PfDHODH enzyme, DCIP absorbance 600 nm; higher = more signal, called active from +8 up or from −8 down;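 also: recombinant parasite enzyme with a five histidine tag at its C terminus; test concentration not given here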
# [15] = inhibition of PAO1 biofilm formation – strain PAO1, LB-PBS medium, absorbance 600 nm, primary screen (AID 1176); also: test concentration not given here; conditions: P. aeruginosa PAO1 growth/biofilm, A600, 12 h; higher = more signal
# [16] = growth modulation of vineyard yeast isolate – strain RM11-1a, OD600, basal, 24 h, primary screen (AID 1177);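 also: cultures grown under basal conditions with no added stressor; test concentration not given here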; conditions: S. cerevisiae RM11-1a growth, OD600, 24 h; higher = more signal, called active from +8 up or from −8 down
# [17] = growth of efflux-deficient E. coli DRC39 – strain DRC39, OD650, 24 h, E. coli filamentation inducers, primary screen (AID 1178);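 also: growth measured as culture turbidity by optical density at 650 nm; test concentration not given here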; conditions: E. coli DRC39 acrAB, higher = more signal, called active from +8 up or from −8 down
# [18] = growth of efflux-deficient E. coli DRC39 – strain DRC39, OD650, 48 h, E. coli filamentation inducers, primary screen (AID 1179);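 also: screen aims at cell division blockers that make cells filament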; conditions: E. coli DRC39 delta-acrAB growth, higher = more signal, called active from +8 up or from −8 down
# [19] = viability profiling in RPMI8226 myeloma cells – cell-based, resazurin fluorescence, basal, 24 h, PK04 Diversity Set, profiling panel (AID 1180); conditions: higher = more signal;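 also: RPMI8826 multiple myeloma cell line at 5000 cells per well; test concentration not given here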
# [20] = target: E3 ubiquitin-protein ligase XIAP (Homo sapiens) (UniProt P98170); assay: small molecules binding XIAP protein – biophysical, small-molecule microarray, fluorescence 635 nm, primary screen (AID 1181); conditions: higher = more signal;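 also: score merges 667 nm emission and signal to noise over triplicate slides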
# E3 ubiquitin-protein ligase XIAP (Homo sapiens), sequence (P98170 whole entry, looked up): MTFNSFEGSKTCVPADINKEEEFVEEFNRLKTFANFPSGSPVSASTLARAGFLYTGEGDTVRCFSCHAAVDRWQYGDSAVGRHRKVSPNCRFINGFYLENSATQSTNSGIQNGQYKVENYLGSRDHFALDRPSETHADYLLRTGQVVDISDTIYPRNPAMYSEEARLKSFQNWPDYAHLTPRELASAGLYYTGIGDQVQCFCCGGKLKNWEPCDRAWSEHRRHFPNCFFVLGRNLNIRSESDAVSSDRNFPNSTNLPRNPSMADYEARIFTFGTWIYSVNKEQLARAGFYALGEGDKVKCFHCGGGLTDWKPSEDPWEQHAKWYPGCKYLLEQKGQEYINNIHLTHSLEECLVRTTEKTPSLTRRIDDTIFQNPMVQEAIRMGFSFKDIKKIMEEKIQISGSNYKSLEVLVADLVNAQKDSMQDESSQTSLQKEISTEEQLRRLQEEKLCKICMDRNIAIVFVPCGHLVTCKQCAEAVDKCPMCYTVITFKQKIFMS
# Dihydroorotate dehydrogenase (quinone), mitochondrial (Plasmodium falciparum (isolate 3D7)), sequence (Q08210 whole entry, looked up): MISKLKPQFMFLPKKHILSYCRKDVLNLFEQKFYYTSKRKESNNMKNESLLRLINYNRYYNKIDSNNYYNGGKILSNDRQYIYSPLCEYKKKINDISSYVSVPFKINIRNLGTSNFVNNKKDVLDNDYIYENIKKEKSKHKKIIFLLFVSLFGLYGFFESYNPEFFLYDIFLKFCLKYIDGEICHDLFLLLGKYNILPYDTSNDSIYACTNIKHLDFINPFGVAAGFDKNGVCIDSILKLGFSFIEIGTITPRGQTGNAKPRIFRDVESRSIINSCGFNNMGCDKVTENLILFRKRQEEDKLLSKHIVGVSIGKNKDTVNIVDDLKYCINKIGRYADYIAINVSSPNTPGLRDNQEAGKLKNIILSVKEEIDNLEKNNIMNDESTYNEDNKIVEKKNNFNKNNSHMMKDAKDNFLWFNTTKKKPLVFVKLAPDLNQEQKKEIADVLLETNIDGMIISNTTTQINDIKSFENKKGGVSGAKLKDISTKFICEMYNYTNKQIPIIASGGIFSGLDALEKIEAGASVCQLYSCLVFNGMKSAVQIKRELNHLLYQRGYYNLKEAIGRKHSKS
Compound,z-score [1],z-score [2],z-score [3],z-score [4],z-score [5],z-score [6],z-score [7],z-score [8],z-score [9],z-score [10],z-score [11],z-score [12],z-score [13],composite z-score [14],z-score [15],z-score [16],z-score [17],z-score [18],z-score [19],composite z-score [20]
COC(=O)[C@@]1(Cc2ccc(OC)cc2)[C@H]2c3cc(C(=O)N(C)C)n(Cc4c(CO)[nH]cc(C)c4=O)c3C[C@H]2CN1C(=O)c1ccccc1,-1.38,-0.621,-0.177,-0.314,-0.411,-0.67,-1.33 (inactive),-0.0347,-1.24,0.252 (inactive),-0.548,-0.0117 (inactive),-1.06 (inactive),-0.501 (inactive),0.371 (inactive),-0.463 (inactive),-0.897 (inactive),-0.542 (inactive),-0.717,-0.127
CO[C@H]1O[C@H](CO)[C@@H](OC(=O)Nc2cccc(F)c2)[C@H](OC(=O)c2cc3ccccc3[nH]2)[C@H]1OC(=O)c1cc2ccccc2[nH]1,1.16,0.437,0.387,0.0134,0.804,-1.56,2.42 (inactive),-0.397,-0.415,-2.49 (inactive),-2.49,-0.21 (inactive),-2.63 (inactive),-0.603 (inactive),1.1 (inactive),-0.67 (inactive),0.181 (inactive),1.02 (inactive),-2.46,0.331
CCCCN1CC=CC23O[C@@H]4C=CCCOC(=O)C4[C@H]2C(=O)N(CCO)[C@@H]3C1=O (stereo not given in full),-0.725,0.0904,-2.09,0.303,-0.105,-0.508,0.0409 (inactive),0.0612,0.37,-0.288 (inactive),0.551,-0.0816 (inactive),0.309 (inactive),0.0051 (inactive),0.345 (inactive),0.13 (inactive),-0.323 (inactive),-0.414 (inactive),-0.0692,-0.104
CCCCC(=C=CC[C@H](O)c1ccccc1OCCO)CCO,-0.341,-0.358,0.285,-0.0455,-0.857,-0.95,0.101 (inactive),-0.193,-0.434,0.356 (inactive),-0.259,-1.3 (inactive),0.189 (inactive),-0.228 (inactive),0.755 (inactive),0.493 (inactive),-0.295 (inactive),-0.224 (inactive),-0.0336,-0.223
CC[C@@H](O[Si](C#C[Si](C(C)C)(C(C)C)C(C)C)(C(C)C)C(C)C)c1cn([C@H](C)c2ccccc2)nn1,-0.7,-0.685,-0.499,0.375,0.253,-0.0266,-1.02 (inactive),0.0594,-0.876,0.566 (inactive),-0.0011,1.66 (inactive),0.248 (inactive),0.308 (inactive),0.596 (inactive),0.887 (inactive),-0.263 (inactive),0.142 (inactive),0.328,-0.209
O=C1NC(=O)C2C1C=CC(C(O)c1ccc(F)cc1)N2Nc1ccc(Cl)cc1Cl (stereo not given),-2.35,-0.275,-3.57,-2.88,-2.29,-3.47,-0.472 (inactive),-0.0645,0.174,-2.11 (inactive),-2.15,-16.3 (active),-1.28 (inactive),0.827 (inactive),1.06 (inactive),-8.86 (active),-0.2 (inactive),-1.52 (inactive),-1.79,0.285
C=CCNC(=O)[C@@H]1[C@H]2C(=O)O[C@H](c3ccccc3)[C@H](c3ccccc3)N2[C@H](c2ccc(OCCO)cc2)[C@@]12C(=O)Nc1ccc(C#CCNC(N)=O)cc12,-0.842,0.274,-0.397,0.0041,0.155,-0.921,-0.962 (inactive),0.672,1.23,0.36 (inactive),-0.0448,1.23 (inactive),-0.286 (inactive),-0.157 (inactive),1.18 (inactive),1.06 (inactive),0.0047 (inactive),-0.568 (inactive),0.671,0.129
CN1C(=O)C2C=CC(C(O)c3ccc(I)cc3)N(N(c3ccccc3)c3ccccc3)C2C1=O (stereo not given),-0.62,-1.15,-0.0518,-0.0182,-0.726,-0.994,-1.67 (inactive),-0.251,-0.752,-0.614 (inactive),-0.476,0.943 (inactive),-0.788 (inactive),0.0495 (inactive),0.944 (inactive),0.67 (inactive),-1.36 (inactive),-0.105 (inactive),-1.1,0.95
CC(C)Cc1ccc(CN2CC[C@@H](NC(=O)c3ccccc3)C2)cc1,0.0665,-0.418,-0.179,-3.15,-2.77,-0.251,0.343 (inactive),-0.442,-1.38,0.247 (inactive),-0.375,-7.1 (inactive),-0.18 (inactive),0.228 (inactive),-0.0248 (inactive),2.05 (inactive),0.295 (inactive),0.118 (inactive),-0.193,-0.135
